Drawing on PubChem BioAssay (NCI), this text covers growth for 38 compounds.

Compounds without any hit were thinned out: in the full panel of roughly 83,000, 20% have a hit.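 Results are percent growth after 48 hours of single-concentration exposure. 100 means growth as in untreated cells, lower positive values show inhibition; negative values down to -100 show cell death.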 Unmarked numbers belong to inactive results. The source made the active and inactive calls. The calls were made as follows: active = growth percent below 10; inactive = the rest.

The experiment relates to MALME-3M melanoma. The experiment in a line: NCI-60 one-dose screen, 48 h (100 = growth as untreated, 0 = no growth, -100 = all killed). The note with it: 10 µM unless noted.
As to `O=C(Nc1ccc2c(ccn2Cc2ccccn2)c1)c1ccnnc1`, the growth is 103%. As for `N#C/C(=C\c1ccc(-c2ccc(Cl)cc2Cl)o1)c1ccc(F)cc1`, the figure is 98.7%; as for `COc1ccc(/C(N)=N/C(N)=N/c2nc3ccccc3s2)cc1`, 94.4%; as for `Nc1nc(-c2cccc([N+](=O)[O-])c2)c(N=Nc2ccccc2)s1`, 103%. As for `CNC(=O)c1cc(Oc2ccc3nc(NC(=O)c4cc(N5CCOCC5)cc(C(F)(F)F)c4)sc3c2)ccn1`, the figure is 87.1%; as for `C=C(C)[C@@H]1CC[C@]2(COP(=O)(OCC)OCC)CC[C@]3(C)[C@H](CC[C@@H]4[C@@]5(C)CCCNC(C)(C)[C@@H]5CC[C@]43C)[C@@H]12`, -51.8% (active); as for `CCCn1cnc2c(c1=N)C(c1ccc(F)cc1)c1sc3c(CC)cccc3c1O2` (stereo not drawn), 54.6%. As to `CC1(C)[C@@H](O)CC[C@]2(C)[C@H]3CC[C@@H]4[C@H]5[C@H](C(=O)/C=C\c6ccc([N+](=O)[O-])cc6)CC[C@]5(O)CC[C@@]4(C)[C@]3(C)CC[C@@H]12`, the growth was 66.6%.

Take `c1cc(-c2nc3ccc4[nH]ncc4c3c3c2CCCC3)[nH]n1`: the growth was 87.7%. As for `O=C(CSc1nc2ccccc2c(=O)n1-c1ccccc1)Nc1ccc(-c2nc3ccc([N+](=O)[O-])cc3[nH]2)cc1`, the figure is 71.1%.

Consider `C[C@@H](Nc1ncnc2ccc(-c3cnc(Cl)c(NS(C)(=O)=O)c3)cc12)c1ccccc1`, for which the growth was 59.2%.

As to `CC(=O)Nc1cccc(Nc2nc(N[C@H](C)c3ccccc3)c3ccccc3n2)c1`, the growth was 71.3%. As for `COc1cc(-c2nn(C(C)(C)C)cc2-c2ccnc(NCCCNS(=O)(=O)c3cccc(F)c3)n2)ccc1Cl`, the figure is 88.4%.

As to `Cc1ccc2c(c1)C(=O)/C(=C/c1cccc(F)c1)S2`, the growth was 97.9%. In the case of `CCCC(=O)NC(c1cccnc1)c1cc(C(C)(C)C)c2cccnc2c1O` (stereo not drawn) it was 25%; in that of `CCN(CC)CCn1c2ccc(O)cc2c2sc3cc(OC)ccc3c(=O)c21`, 28.2%; in that of `Cn1cc(-c2nc(N)nnc2-c2c[nH]c3ccccc23)c2cc(Br)ccc21`, 40.8%.

With `C=C(C)[C@@H]1CC[C@]2(COCCCNCCC#N)CC[C@]3(C)[C@H](CC[C@@H]4[C@@]5(C)CC[C@H](OCCCNCCC#N)C(C)(C)[C@@H]5CC[C@]43C)[C@@H]12`, the growth was 72.4%. In the case of `CCNC(=O)N1CCc2cc(OC)c(OCCc3ccc(OC)c(N)c3)cc2C1c1ccc(C)cc1C` (stereo not drawn) it was 62.6%.

`CC1(C)CC[C@]2(C(=O)N3CCOCC3)CC[C@]3(C)C(=CC[C@@H]4[C@@]5(C)C/C(=C/c6ccccn6)C(=O)C(C)(C)[C@@H]5CC[C@]43C)[C@@H]2C1`: the growth is 88.7%. As for `O=C(Nc1nc2ccc([N+](=O)[O-])cc2s1)Nc1ccccc1Br`, the figure is 14.6%; as for `CC1=N[C@@H]2CN(C(=O)OC(C)(C)C)C[C@@H]2n2c1cc1ccccc1c2=O`, 107%. As for `Cc1[nH]c(C(=O)Nc2ccccc2OCc2cccc(C(=O)N3CCC[C@@H](N)C3)c2)c(Cl)c1Cl`, the figure is -79.1% (active). In the case of `Cc1cc(-c2ccc(Cl)cc2)n(Cc2nnc(SCC(=O)Nc3ccc(S(N)(=O)=O)cc3)n2-c2ccc([N+](=O)[O-])cc2)n1` it was 92.9%; in that of `Cc1c(F)cc(C(N)=O)cc1NCC(=O)Nc1ccc([N+](=O)[O-])cc1`, 109%.

Consider `COc1cc(-c2ccc3ncnc(NCc4ccccc4)c3c2)cnc1OC`, for which the growth is 94.9%. Consider `CCNC(=O)N1CCc2cc(OC)c(OCCc3ccc(OC)c(N)c3)cc2C1c1cc(C)c(C)cc1C` (stereo not drawn), for which the growth is 45.5%. In the case of `O=C1[C@H]2Cc3c([nH]c4ccccc34)[C@@H](c3ccc(Br)cc3)N2C(=O)CN1C1CCN(CC2CCCCC2)CC1` it was -82.3% (active). As for `COC(=O)c1ccc(NC2=C/C(=N/S(=O)(=O)c3ccc(C(=O)O)cc3)c3ccccc3C2=O)cc1`, the figure is -89.3% (active). In the case of `COc1ccc(CCOc2cc3c(cc2OC)CCN(C(=O)NCc2cocn2)C3c2ccc(C)cc2C)cc1` (stereo not drawn) it was 52.2%; in that of `Cc1ccc(C(=O)NN2C(=O)/C(=C/C=C/c3ccco3)SC2=S)cc1`, 93.9%; in that of `COc1ccc(/C=C/C(=O)c2cccc(NC(=O)CSc3nc4ccccc4c(=O)n3-c3ccccc3)c2)cc1OC`, 107%. For the compound `C[C@H]1c2[nH]c3ccccc3c2C[C@H]2C(=O)N(CCCCCCC(=O)NO)CC(=O)N21`, the growth is 41.4%.

As for `C=CCOc1cccc(/C=C2\SC(=S)N(C3CC(=O)N(c4ccc(Br)cc4)C3=O)C2=O)c1` (stereo not drawn), the growth is 100%. In the case of `CC(C)(C)c1ccc(-c2nnc(-c3nc4ccccc4nc3Cl)o2)cc1` it was 101%; in that of `Nc1nc(-c2cccc([N+](=O)[O-])c2)c(N=Nc2ccc(Br)cc2)s1`, -62% (active); in that of `CCNC(=O)N1CCc2cc(OC)c(OCCc3ccc(OC)cc3)cc2C1c1ccc(OC)cc1C` (stereo not drawn), 45.9%. As for `COc1ccc(-c2nc(C(Cl)Cl)nc3cc(-c4ccccc4)nn23)cc1`, the figure is -44.9% (active).
